Source: PubChem BioAssay
The list is not random: actives were taken first. Their share in the collection is about 11%.
ALDH1A1 block = qHTS Assay for Inhibitors of Aldehyde Dehydrogenase 1 (ALDH1A1); Aldehyde dehydrogenase 1A1 (Homo sapiens), P00352; Purified ALDH1A1, NADH fluorescence, propionaldehyde substrate; Potency, µM (titrated, usually from 75.3 µM), usual class: inhibitors; 220,000 compounds, 7.3% hits; active means well fitted inhibition curve with a large enough effect, not every such curve was filed as active; inconclusive means small, poorly fitted or top-dose-only effect, or another doubt; inactive means no such curve, though single readings can be large or run the other way
12-hLO inh = qHTS Assay for Inhibitors of 12-hLO (12-human lipoxygenase); AID 1452, 2008; purified 12-hLO, xylenol orange hydroperoxide absorbance; Potency, µM (series often up to 57.1 µM), actives largely listed as inhibitors; 150,000 compounds, 0.12% hits; further: nearly all actives have a fitted effect of over 55% in size
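Purified human 12hLO (150 nM final) was preincubated with compounds for 15 min at room temperature in 25 mM Hepes pH 7.0, 0.01% Triton X-100, then reacted with 40 uM arachidonic acid for 30 min. Hydroperoxide was detected with ferrous iron/xylenol orange.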
PNC assembly inh = High Content Assay for Compounds that inhibit the Assembly of the Perinucleolar Compartment. activity change (PNC), negative = inhibition, % at 10 µM. PC3M PTB-GFP, PNC prevalence imaging, 16 h; active compounds read low. 140,000 compounds, 3.1% hits;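 active means readout at or below -70, meaning at least 70% loss of cells showing the perinucleolar compartment, a nuclear body marking cancer cells; inconclusive means readout between -30 and a set limit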
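Compounds are pinned in duplicate onto adhered PC3M cells stably expressing GFP-tagged PTB and incubated 16 h at 37 C. Cells are then fixed, nuclei stained with Hoechst, and PNC-positive cells counted.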
IMPase cell inh = qHTS Assay for Identifying the Cell-Membrane Permeable IMPase Inhibitors; 120,000 tested, under 10 active; CHO-M1 cells, IP1 accumulation, HTRF TR-FRET ratio; AID 901, 2007; inhibition (IP1 accumulation), % at 46.1 µM; active means well fitted curve in the direction sought with a large enough effect in the signal ratio, not every such curve was filed as active; inconclusive means small, poorly fitted or top-dose-only effect, or a change in a side signal; inactive means no such curve, though single readings can be large or run the other way; the % refers to the signal ratio;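 further: cells stimulated with carbachol in lithium chloride buffer; higher means more IMPase inhibition seen as more IP1 and lower FRET ratio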
Target sequence (P97697 whole entry, looked up): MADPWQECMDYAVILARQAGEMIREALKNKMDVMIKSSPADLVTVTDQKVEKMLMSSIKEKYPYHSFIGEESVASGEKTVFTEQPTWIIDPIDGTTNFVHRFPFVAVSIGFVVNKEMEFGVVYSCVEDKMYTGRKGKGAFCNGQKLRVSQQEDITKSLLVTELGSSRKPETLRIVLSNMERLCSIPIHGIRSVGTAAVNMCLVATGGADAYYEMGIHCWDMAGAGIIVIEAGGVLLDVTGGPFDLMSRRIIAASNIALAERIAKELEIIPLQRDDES
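Seeded CHO-M1 cells were dosed with compound at up to 46 uM, stimulated with carbachol for 30 min, then lysed in IP-One detection reagents. Higher IP1 lowers the TR-FRET signal.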
HPGD block = qHTS Assay for Inhibitors of HPGD (15-Hydroxyprostaglandin Dehydrogenase). 15-hydroxyprostaglandin dehydrogenase [NAD(+)] (Homo sapiens), P15428. purified HPGD, NADH fluorescence kinetic, PGE2 substrate. Potency, µM, most hits filed as inhibitors. 150,000 compounds, 4.3% hits; active means well fitted inhibition curve with a large enough effect, not every such curve was filed as active; inconclusive means small, poorly fitted or top-dose-only effect, or another doubt; inactive means no such curve, though single readings can be large or run the other way
Target sequence (P15428 whole entry, looked up): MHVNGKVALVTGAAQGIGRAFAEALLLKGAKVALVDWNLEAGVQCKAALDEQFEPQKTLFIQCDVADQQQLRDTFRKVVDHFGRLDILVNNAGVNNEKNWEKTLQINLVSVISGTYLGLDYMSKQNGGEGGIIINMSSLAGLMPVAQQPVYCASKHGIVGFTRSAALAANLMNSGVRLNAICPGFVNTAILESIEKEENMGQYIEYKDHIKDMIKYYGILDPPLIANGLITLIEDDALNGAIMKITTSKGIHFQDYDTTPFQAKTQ
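20 nM HPGD preincubated 15 min at room temperature with compound in 50 mM Tris-HCl pH 8, 0.01% Tween 20. Started with 1 mM NAD+ and 30 uM prostaglandin E2; NADH fluorescence (360/450 nm) read 5 times over 30-s intervals, last minus first.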
IMPase Li inh = qHTS Assay for Identifying the Cell-Membrane Permeable IMPase Inhibitors: Potentiation with Lithium; CHO-M1 cells, IP1 TR-FRET (IP-One), carbachol + lithium; Potency, µM (top dose mostly 59.4 µM), hits mostly inhibitors; 210,000 compounds, 0.35% hits;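 further: IP1 builds up when IMPase is blocked and the TR-FRET signal falls; nearly all actives have a fitted effect of over 50% in size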
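Test compounds were applied to CHO-M1 cells previously cultured for 16–30 h at 2000 per well. A small lithium amount accompanied them; after 30 min at 37C, IP1 was quantified by TR-FRET.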
Hits are given with their value; n = inactive; u = inconclusive; x = no result given; [ ] = dose if it differs, or a comment. Unless noted, the call rests on the fitted dose curve; in most records, active means well fitted curve in the direction sought with a large enough effect; inconclusive means small, poorly fitted or top-dose-only effect, or another doubt; inactive means no such curve, though single readings can be large; an effect the other way counts as inactive or inconclusive.

SMILES	ALDH1A1 block	12-hLO inh	PNC assembly inh	IMPase cell inh	HPGD block	IMPase Li inh
COc1cc(OC)cc(C(=O)NC(=S)NCCc2ccccc2)c1	1.1µM	4µM	n	n	n	n
Cc1cccc(CNc2nc(-c3ccc(C(=O)N(C)C)cc3)nc3ccccc23)c1	n	n	x	x	25.1µM	n
Cn1c(=O)[nH]c(=O)c2c1nc(N1CCCCCC1)n2CCSc1nc2ccccc2[nH]1	u	n	n	n	n	n
COc1ccc(CN=Cc2c(O)[nH]c3ccccc23)cc1	n	x	x	x	x	n
COc1ccc(NC(=O)CSc2nc3ccccc3c(=O)n2CCC(=O)N2CCCCC2)cc1	16µM	n	n	n	n	n
Cc1cc(C(=O)COC(=O)C2=COCCO2)c(C)n1-c1ccc2c(c1)OCO2	16µM	n	n	n	16µM	n
COc1ccc(-c2nc(SCC(=O)NC3CCCC3)c(-c3ccccc3)[nH]2)cc1OC	x	x	x	n	x	x
CCOC(=O)c1ccc(NC(=S)NNC(=O)C2(C)CC2(Cl)Cl)cc1 (stereo unspecified)	10µM	n	n	n	28µM	n
O=C1OC(c2ccc(Cl)cc2)/C(=C(/O)c2ccccc2)C1=O (stereo unspecified)	7.94µM	n	n	n	n	n
Cc1ccccc1OCc1nc2ccccc2n1Cc1ccccc1Cl	x	x	x	n	x	x
CC(C)Oc1ccc(C(=O)NC(=S)Nc2ccc(CN3CCOCC3)cc2)cc1	7.08µM	n	n	x	n	n
CCCC(=O)NCCc1c(I)[nH]c2ccc(OC)cc12	20µM	x	x	x	x	n
Cc1ccc(S(=O)(=O)Nc2ccc(N(C)C)cc2)cc1	u	x	x	x	x	n
C=C1c2cccc(C(F)(F)F)c2O[C@H](C(=O)OCC)C1OC (mixture of isomers)	n	n[0.00818 µM]	x	x	n	n
CCCCOCC1CC(CC#CCN2CCCCC2)C(=O)O1 (stereo unspecified)	25µM	x	x	x	x	n
CC1=C(C(=O)Nc2cccnc2)C(c2ccc(F)cc2)n2nc(-c3cccc(C)c3)nc2N1 (stereo unspecified)	x	x	x	n	x	x
Cc1cccc(C)c1N1CCN(C(=O)N2CCOCC2)CC1	11µM	x	x	x	x	n
CCOc1ccc(C)cc1S(=O)(=O)N1CCCCC1	n	n	n	n	n	n
COc1ccc(CNC(=S)NCc2ccc(OC(C)C)cc2)cc1	14µM	n	n	x	n	n
O=c1c[n+](CC[n+]2cc(=O)o[nH]2)[nH]o1	n[13.5 µM]	n[11.4 µM]	x	x	n	n
Cn1cccc1C(=O)N1CCC2(CC1)CCN(c1cccc(-c3ccccc3)c1)CC2	u	n	x	x	u	n
Cc1nc2nc(C)c(NS(=O)(=O)c3ccc(F)cc3)c(=O)n2[nH]1	x	x	x	n	x	x
CCOC(=O)N/N=C1/C[C@@H](O)[C@@H](O)[C@@H]2[C@@H]3C(=O)N(C4CCCCC4)C(=O)[C@H]3CC[C@H]12	n[13.5 µM]	x	x	x	x	x
CCN1C(=O)[C@H]2[C@H]3[C@H](O)[C@H](O)C/C(=N/OCC[C@H]4C=C[C@H](OC(C)=O)[C@@H](COC(C)=O)O4)[C@@H]3CC[C@@H]2C1=O	n[13.5 µM]	x	x	x	x	x
O=C(NCc1cccs1)Nc1cccs1	18µM	n	n	n	u	n
SMILES	ALDH1A1 block	12-hLO inh	PNC assembly inh	IMPase cell inh	HPGD block	IMPase Li inh
Cc1ccc(S(=O)(=O)NCCC(=O)NCc2ccc3c(c2)OCO3)cc1C	7.9µM	n	n	n	n	u
CCCCC[C@H](O)/C=C/[C@@H]1[C@H]2C/C(=C/CCCC(=O)O)O[C@H]2C[C@H]1O	n	n	x	x	n	n
COC(=O)c1cc2sccc2n1CC(=O)N1CCCc2ccccc21	n	n	n	u	n	n
COc1ccc(/C(N)=N/OC(=O)Cc2ccc(OC)c(OC)c2)cc1	7.9µM	n	n	n	x	x
COc1ccc2[nH]cc(CCNc3ccnc(-c4ccc5c(c4)OCO5)n3)c2c1	u	x	x	x	x	n
COc1cc(/C=N/NC(=S)NC2CC3C=CC2C3)cc(OC)c1OC (stereo unspecified)	2.51µM	x	x	x	x	x
CC1CCN(C(=O)CCc2nc3cc(S(=O)(=O)N(C)C)ccc3n2C)CC1	11µM	n	n	n	n	u
COc1ccc(CN(C(=O)c2cnccn2)C(C(=O)Nc2ccc(F)cc2)c2ccccc2)cc1 (stereo unspecified)	10µM	n	-95	n[0.0738 µM]	n	n
Cc1ccc(O)c(NC(=O)c2nc3nc(C)cc(C(F)F)n3n2)c1	x	x	x	n	x	x
O=C(NC1CCCC1)C1CCCN(S(=O)(=O)c2ccc(-n3cnnn3)cc2)C1 (stereo unspecified)	n	n	n	n	n	n
CC1=CC(C)(C)N(S(=O)(=O)c2ccc(C)cc2)c2cc(C)ccc21	n	n	-95.2	n	n	n
COc1ccc(C)cc1S(=O)(=O)n1nc(C)cc1C	n	x	x	x	x	n
COc1ccccc1Cc1noc(COc2cccc(C)c2C)n1	n	n	-135	n	n	n
CS(=O)(=O)Nc1ccc(C(=O)NCCc2ccccc2)cc1	n	n	n	n	n	n
CCOC(=O)c1sc(NC(C)=O)nc1C	u	n	n	n	u	n
COc1ccc(CNC(=S)Nc2cc(C)cc(C)c2)cc1	n	u	n	n	n	n
CCN(CC)S(=O)(=O)c1cccc(C(=O)N/N=C/c2ccc(OC)c(O)c2)c1	25.1µM	n	n	x	n	n
O=C(/C=C/c1cccs1)Nc1nc(-c2ccccc2)cs1	n	n	n	n	n	n
COc1cc(C(C[N+](=O)[O-])c2c(-c3ccccc3)cc3ccccn23)cc(OC)c1OC (stereo unspecified)	3.55µM	n	n	n	u	n
CC(C)[C@@H](CC(=O)N[C@@H]1CCCC[C@H]1C(=O)N[C@H](CC(=O)N[C@@H](CCC(=O)O)CC(=O)O)Cc1c[nH]c2ccccc12)NC(=O)C[C@H](Cc1c[nH]c2ccccc12)NC(=O)[C@@H]1CNCC[C@H]1N	n	n	x	x	n	n
COC(=O)C(CC(C)C)NC(=O)C(N)Cc1ccccc1 (stereo unspecified)	n	n	n	n	n	n
COCCOC(=O)/C(C#N)=C/c1cn(Cc2ccccc2)nc1-c1cccnc1	20µM	x	x	x	x	n
COc1ccc(OC)c(-n2nnnc2SCC(=O)Nc2ccc(C(=O)N3CCCCC3)cc2)c1	1.4µM	n	n	n	0.35µM	n
Clc1ccccc1-c1nccc(NCc2cccs2)n1	14.1µM	x	x	x	x	n
Cc1ccc(Cn2c(SCCN3CCCCC3)nc3c2c(=O)[nH]c(=O)n3C)cc1	u	n	u	n	28µM	n
O[C@H]1[C@H]2c3cc4c(cc3CN3CCC(=C[C@@H]1O)[C@H]23)OCO4	n	x	x	x	x	n
CCCCCCCCCCCCCCCC(=O)N[C@@H](COP(=O)(O)O)C(=O)O	n	n	x	x	u	n
COC(=O)c1cc2oc(C)cc2n1CC(=O)N1CCCc2ccccc21	20µM	n	n	n	n	n
O=C1c2ccccc2CC1Sc1nnc(-c2ccncc2)o1 (stereo unspecified)	1µM	n	n	n	u	n
COc1ccc(NC(=S)N(CCCN2CCCCC2)Cc2cccs2)cc1	u	n	-105.0	x	n	n
